# Test results published in publication PMC4336329 (PLoS ONE, 2015).
# Out of some 310,000 compounds screened, about 14,000 (4.5%) showed an effect of 50% or more. Effects have a minus sign here. This excerpt belongs to a sample that is enriched for strong results.
# Target: human ether-à-go-go-related gene (hERG) potassium channel (human, UniProt Q12809)
# Assay: primary screen, population patch clamp on CHO cells stably expressing hERG; higher = less effect of the substance
# 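Further: peak tail current of the secondary pulse compared with the same well before compound.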
# Sequence of human ether-à-go-go-related gene (hERG) potassium channel (Q12809 whole entry, looked up): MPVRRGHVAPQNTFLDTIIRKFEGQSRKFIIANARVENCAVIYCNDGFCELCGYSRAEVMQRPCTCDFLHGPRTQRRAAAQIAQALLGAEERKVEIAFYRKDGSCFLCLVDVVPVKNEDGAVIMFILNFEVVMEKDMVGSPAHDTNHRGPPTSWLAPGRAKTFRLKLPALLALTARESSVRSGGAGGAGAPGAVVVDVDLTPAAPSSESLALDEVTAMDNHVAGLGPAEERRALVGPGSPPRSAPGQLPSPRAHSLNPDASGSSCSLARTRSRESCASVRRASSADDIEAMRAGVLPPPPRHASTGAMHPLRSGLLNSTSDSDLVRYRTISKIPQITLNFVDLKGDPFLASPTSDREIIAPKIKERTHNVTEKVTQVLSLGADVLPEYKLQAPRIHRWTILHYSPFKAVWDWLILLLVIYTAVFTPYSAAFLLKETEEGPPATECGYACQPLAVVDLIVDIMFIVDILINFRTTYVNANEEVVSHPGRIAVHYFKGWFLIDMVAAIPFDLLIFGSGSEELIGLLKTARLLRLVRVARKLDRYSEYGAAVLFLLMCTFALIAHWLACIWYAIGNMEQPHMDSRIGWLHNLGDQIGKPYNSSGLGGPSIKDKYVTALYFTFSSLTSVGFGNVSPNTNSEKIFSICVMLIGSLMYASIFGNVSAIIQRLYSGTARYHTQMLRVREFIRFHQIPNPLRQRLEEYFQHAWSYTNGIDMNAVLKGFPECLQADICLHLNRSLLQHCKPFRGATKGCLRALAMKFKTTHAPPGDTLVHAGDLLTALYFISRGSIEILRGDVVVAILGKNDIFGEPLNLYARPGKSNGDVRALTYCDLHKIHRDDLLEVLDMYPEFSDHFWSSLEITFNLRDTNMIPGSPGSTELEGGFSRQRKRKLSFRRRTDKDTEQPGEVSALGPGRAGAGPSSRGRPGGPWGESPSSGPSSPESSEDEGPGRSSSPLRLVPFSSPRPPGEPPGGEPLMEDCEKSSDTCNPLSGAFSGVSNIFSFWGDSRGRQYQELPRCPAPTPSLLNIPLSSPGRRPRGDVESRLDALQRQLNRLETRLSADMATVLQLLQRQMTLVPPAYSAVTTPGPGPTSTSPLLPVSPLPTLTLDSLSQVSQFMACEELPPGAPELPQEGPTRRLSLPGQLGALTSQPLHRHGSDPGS
row,Structure (SMILES),"hERG current change (%, negative = inhibition) at 10uM [%]"
1,Cc1nc2cc(-c3cccc(F)c3)nn2c(C)c1CCC(=O)NC(C)c1ccc2c(c1)OCCO2 (centres unmarked),-44.6
2,O=C(c1ccc(Cn2cnnn2)cc1)N1CCCC(Nc2ccc(F)cc2)C1 (centres unmarked),-0.196
3,COc1ccc(Cl)cc1C(=O)Nc1ccccc1N1CCN(C(=O)C(C)C)CC1,-74
4,CCCCN1C[C@H](Cc2ccccc2)[C@@H](CC(=O)Nc2ccccc2)C1=O,-25.4
5,COC(=O)CN(c1cccc(C(C)=O)c1)S(C)(=O)=O,9.02
6,O=c1c2ccccc2nc(CSc2ncnc3nc[nH]c23)n1-c1ccc(Cl)c(Cl)c1,5.27
7,CC(C(=O)Nc1nc2ccccc2s1)n1cc([N+](=O)[O-])cn1 (centres unmarked),-69.5
8,Cc1ccc(S(=O)(=O)Nc2cc(C)on2)cc1,15.4
9,O=C(c1ccc(C(F)(F)F)cc1)c1c[nH]c(C(=O)NCCCn2ccnc2)c1,-70.4
10,CN(C)CCCOC(=O)c1ccccc1Cl.Cl,-0.792
11,Cc1ccc(S(=O)(=O)N2CCN(c3ccccc3)CC2)cc1C,6.82
12,Cc1ccc(-c2nc(C3CCCN(S(=O)(=O)c4ccc(C)cc4)C3)no2)cc1 (centres unmarked),12.2
13,CCOC(=O)N1CCN(Cc2cccs2)CC1,24.3
14,COc1cc2c(C(=O)Nc3ccc4c(c3)OCO4)cn(CC(C)C)c(=O)c2cc1OC,-2.44
15,Cc1ccc(-n2cnc3ncnc(-c4ccccc4)c32)cc1,-6.83
16,Cc1ccc(OC(C)C(=O)Nc2cc(C)on2)cc1 (centres unmarked),2.53
17,CC(C)C[C@@H](COc1ccccc1)N1CCN(CC(C)C)CCC1=O,-48.5
18,C#CCOC(=O)c1cc(Cl)c(=O)n(Cc2ccc(Cl)cc2Cl)c1,-18.8
19,CC1(C)NC(C(=O)O)Cc2c1[nH]c1ccccc21 (centres unmarked),3.65
20,COCCN(CCOC)C(=O)c1cc2sc3ccccc3c2s1,-70.6
21,CC(C)(C)CC(=O)Nc1nnc(SCC(=O)NC2CCCCC2)s1,-36.5
22,Cc1cccc(Cn2c(N3CCCCC3C)nc3c2c(=O)[nH]c(=O)n3C)c1 (centres unmarked),-57

row,Structure (SMILES),"hERG current change (%, negative = inhibition) at 10uM [%]"
1,COCCN(CCOC)c1ncc(Cl)c(C(=O)c2c(C)cc3ccccn23)n1,-4.6
2,Cc1nc2c3cc(F)ccc3n(Cc3ccccc3)c2s1,4.24
3,CC(C)(C)c1cc(NC(=O)Nc2ccccc2OC(F)(F)F)no1,26.4
4,Cn1c(=O)c2c(nc(CN3CCc4ccccc4C3)n2Cc2cccc(Cl)c2)n(C)c1=O,-53.9
5,CCOC(=O)C1(Cc2ccccc2Cl)CCN(C(=O)c2cnccn2)CC1,-20.2
6,Cc1ccc(Nc2ncc(C(=O)NCCCN3CCN(C)CC3)c3ccccc23)cc1Cl,-61.1
7,CN(C)CCN(C)Cc1c2ccccc2c(CN(C)CCN(C)C)c2ccccc12,0.802
8,COc1ccc(NC(=O)CN2CCCCCC2)cc1OC,3.79
9,CN(C)c1ccnc2sc3c(=O)n(Cc4ccccc4)cnc3c12,-51
10,CCN(CC(=O)N1CCCCC1)S(=O)(=O)c1ccccc1,-7.12
11,CCC1C(=O)C(CC)C(c2ccccc2)NC1c1ccccc1 (centres unmarked),11.9
12,CCC(C)(C)NC(=O)C(c1ccc(F)cc1)N(Cc1ccc(OC)cc1)C(=O)c1cnccn1 (centres unmarked),-11.8
13,Cl.OC(CNCCCN1CCCCC1)COc1ccccc1 (centres unmarked),-4.25
14,CN(CCOc1ccc(Br)cc1)CC(O)COc1ccc(C#N)cc1 (centres unmarked),-16.3
15,CN(C)N1C(=O)CC(C)(c2ccc([N+](=O)[O-])cc2)C1=O (centres unmarked),-0.575
16,C/C=C/c1ccc(OCCCCN(C)Cc2ccccc2)c(OC)c1.O=C(O)C(=O)O,-79.4
17,CCc1cc(C(=O)N2CCc3c([nH]c4ccccc34)C2c2ccc(OC)cc2F)no1 (centres unmarked),15.7
18,COc1ccc(S(=O)(=O)n2cccc2)c(OC)c1,5.65
19,S=C1NCN(CCc2ccccc2)CN1Cc1ccccc1,14.8
20,CS(=O)(=O)c1cccc(C(=O)NCc2ccc(F)cc2)c1,0.5
21,COc1cc(C(=O)N2CCN(C(=O)c3cc(-c4ccccc4)n[nH]3)CC2)cc(OC)c1OC,-77.6
22,CN(C)CC(NC(=O)c1cccc(S(=O)(=O)Nc2ccc3c(c2)OCO3)c1)c1ccccc1 (centres unmarked),-14.8
